Source: PubChem (National Center for Advancing Translational Sciences (NCATS))
Pf growth 48h: inhibits P. falciparum growth in the first generation, 48 h | P. falciparum luciferase growth in erythrocytes, 48 h | Potency, µM (top dose mostly 28.7 µM), inactives show at the top dose activity change, negative = inhibition, hits mostly inhibitors | 310,000 compounds, 5.9% hits; further: on the % scale 0 is the no-effect control and ±100 the full control effect
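Cell-based growth assay: transgenic P. falciparum expressing firefly luciferase, cultured in red cells within RPMI 1640 containing 0.5% w/v Albumax, 24 mM bicarbonate and gentamycin. A drop in luciferase activity indicates inhibition.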
AMA1-RON2 inh: disrupts binding of P. falciparum AMA1 to RON2 | AlphaScreen AMA1-biotinylated RON2 peptide binding | Potency, µM (highest dose often 58.2 µM), inactives show top-dose activity change, negative = inhibition, hits mostly inhibitors | 360,000 compounds, 0.2% hits;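 further: 0% = vehicle wells and -100% = peptide control; nearly all actives have a fitted effect of over 45% in size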
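AMA1 (3D7) with his tag at 25 nM final met compounds first, then biotinylated RON2 peptide at 25 nM; detection used donor plus acceptor beads, 10 µg/mL apiece, read by AlphaScreen after 30 min at room temperature.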
Pf growth 96h: P. falciparum growth inhibition at 96 hours | Potency, µM (top dose mostly 28.7 µM), without a hit: at the highest dose activity change, negative = inhibition, hits mostly inhibitors | 320,000 compounds, 6.9% hits | AID 504834 | P. falciparum luciferase reporter growth, 96 h; further: on the % scale 0 is the no-effect control and ±100 the full control effect
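Parasite growth measured via integrated firefly luciferase reporter in P. falciparum. Infected erythrocytes at 2% hematocrit, 0.05% parasitemia final were treated 96 hours at 37 C under 5% CO2, and luminescence was read.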
SARS PLpro yeast: blocks SARS-CoV papain-like protease in a yeast assay. S. cerevisiae expressing SARS-CoV PLpro, growth rescue. 330,000 compounds, 0.19% hits. Potency, µM (highest dose often 32.9 µM), without a hit: at the highest dose activity, positive = growth rescue, actives largely listed as activators; calls by dose curve; further: 0% is about no effect; nearly all actives have a fitted effect of over 55% in size
The depositor's hits bear a star; u = inconclusive; x = no result given; [ ] = remark or other dose. Hits are enriched below; roughly 9.4% of the tested compounds scored in any of these assays. Unless noted, the call rests on the fitted dose curve; in most records, active means well fitted curve in the direction sought with a large enough effect; inconclusive means small, poorly fitted or top-dose-only effect, or another doubt; inactive means no such curve, though single readings can be large; an effect the other way counts as inactive or inconclusive. Potency means the concentration at half of the fitted maximal effect.

SMILES	Pf growth 48h	AMA1-RON2 inh	Pf growth 96h	SARS PLpro yeast
CC(C(=O)Nc1ncccn1)(c1ccccc1)c1ccccc1	-15.4%	-5.0%	u	1.7%
Cc1ccccc1Cn1nc(C)c(NC(=O)c2noc3c2CCc2ccccc2-3)c1C	u	-5.9%	1.17µM*	-11.9%
Cc1ccc2c(c1)-c1c(ssc1=S)C(C)(C)N2C(=O)CSC1=NCCS1	u	u	u	8.0%
O=C(NCCOc1ccccc1F)C1CCC(=O)N(CC2CCCCC2)C1 (stereo not given)	-12.8%	6.7%	13.2%	3.7%
C[C@H](CN1c2ccccc2Sc2cccnc21)N(C)C	u	x	6.01µM*	x
COc1cc(CNC(=O)OC2CC3CC2[C@H]2CCCCN2C3=O)cc(OC)c1 (stereo not given in full)	x	8.4%	x	x
CC(C)(C)[C@H]1C=C(C(=O)N2CCN(Cc3ccc4c(c3)OCO4)CC2)O[C@@H](OCCCCO)C1	u	-8.2%	u	1.3%
CCCCNC(=O)C1(C)CCCCN1C(=O)c1cc(C)n(C(C)(C)C)n1 (stereo not given)	x	0.3%	x	x
O=C(N/N=C/c1ccncc1)c1cc(-c2ccc(Br)s2)[nH]n1	u	7.1%	11.7µM*	14.4%
NCCc1cc(O)c(O)cc1O	-10.9%	0.794µM*	u	x
FC(F)(F)c1ccccc1Cc1c(-c2ccccc2)nc2ccc(Br)cn12	x	0.0%	x	x
CCC1=C(OC(=O)N(CC)CC)N2C(=O)OC(=NCC(=O)OC)[C@]2(Cc2ccccc2)[C@H]2C1=CC[C@H]1C(=O)N(CC(=O)OC)C(=O)[C@H]12	11.7µM*	8.7%	u	1.2%
NC(=O)c1ccc(N2CCCCC2)c(N2C(=O)C3CC=CCC3C2=O)c1 (stereo not given)	-7.7%	2.9%	30.9%	-2.4%
CCCCC(=O)Nc1cccc(-c2nc3ncccc3o2)c1	u	-2.2%	11.7µM*	1.2%
O=C1CCCc2sccc2N1	19.1%	-1.1%	3.29µM*	16.1%
COC1=CC(=O)OC(c2ccccc2)C1 (stereo not given)	x	13.1%	x	x
C=CCn1c(=O)c2c(nc3n2CCCN3Cc2ccccc2)n(C)c1=O	u	-5.2%	-25.1%	-9.1%
c1csc(-c2nn3c(-c4ccncc4)nnc3s2)c1	6.3%	x	u	5.0%
O=C(COC(=O)CNC(=O)c1ccccc1Cl)Nc1ccccc1Cl	13.2%	x	-4.9%	0.9%
COC(=O)C1=C(c2ccccc2OCc2ccccc2)C[C@@H]2CC[C@H]1N2C(=O)NCCOc1ccc(OC)cc1	9.28µM*	u	1.31µM*	-5.4%
COc1ccc(N=C2SCC(=O)N2Cc2ccccc2)cc1	-12.7%	-3.3%	9.28µM*	-9.7%
COc1ccc(CN2C(=O)CSCC2(C)C(=O)Nc2ccc3c(c2)OCCO3)cc1 (stereo not given)	x	-8.6%	x	x
COc1ccccc1NC(=O)CSc1nn2c(=O)c(C)nnc2s1	14.1%	114.4%	u	2.9%
CN(CCc1ccccn1)Cc1ccc(Cl)c(Cl)c1	-28.7%	-7.5%	-19.4%	-0.3%
COC(=O)C1=C(c2ccccc2OCc2ccccc2)C[C@@H]2CC[C@H]1N2C(=O)NCCOc1ccccc1	11.7µM*	-2.8%	u	3.8%
SMILES	Pf growth 48h	AMA1-RON2 inh	Pf growth 96h	SARS PLpro yeast
O=C(CSc1ncn[nH]1)N1N=C2/C(=C/c3ccccc3)CCCC2C1c1ccccc1 (stereo not given)	u	22.5%	7.38µM*	u
O=C(/C=C/c1cccs1)N1CCC2(CC1)Oc1ccc(Cl)cc1C(=O)C21CC(c2cccnc2)=NO1 (stereo not given)	13.1µM*	-9.8%	11.7µM*	1.3%
O=C(C1=C[C@@H](c2ccc(Br)cc2)C[C@@H](OCc2ccc(CO)cc2)O1)N1CCN(Cc2ccc3c(c2)OCO3)CC1	u	-20.8%	14.7µM*	-0.4%
CSc1nnc(-c2ccccc2)c(-c2ccccc2)n1	11.7µM*	-5.2%	u	-0.9%
CCN1/C(=C/c2cc[n+](C)cc2)C=Cc2cc(C)ccc21	0.738µM*	-2.5%	-26.4%	6.5%
Cc1ccc(NCc2nnc(SCC(=O)Nc3ccccc3)n2CC2CCCO2)c(C)c1 (stereo not given)	-0.7%	2.9%	x	-0.1%
CC(C)CC(=O)NC(=S)NNC(=O)c1ccc(NC(=O)C2CCCCC2)cc1	u	44.6%	13.1µM*	15.8%
